The source of these data is PubChem BioAssay.

Activity calls are given as the source filed them.

Assay [1] is described as follows: small molecules captured by biotinylated probe aFSTL3 – biochemical, small-molecule microarray, fluorescence 635/667, stem cell growth factor project, primary screen (AID 1064).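 Note: measures binding of the biotinylated anti-FSTL3 antibody to printed compounds.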 The note with it: higher = more signal.
A short description of assay [2]: binders from COS7 lysate, DM2A8 probe, primary screen, torsin A project, cell lysate, small-molecule microarray, fluorescence 635/667 (AID 1065). The note with it: higher = more signal, COS7 lysate expressing mutant human TOR1A.
Assay [3] is described as follows: small molecules captured by biotinylated probe aFGF2 – biochemical, small-molecule microarray, fluorescence 635/667, stem cell growth factor project, primary screen (AID 1067).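 Note: measures binding of biotinylated aFGF2 protein to printed compounds on slides; z-score merges feature fluorescence and signal-to-noise across triplicate slides.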 As to conditions: higher = more signal.
Assay [4] is described as follows: small molecules captured by biotinylated probe aFGF10 – biochemical, small-molecule microarray, fluorescence 635/667, stem cell growth factor project, primary screen (AID 1071).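 Note: score merges 667 nm spot intensity and signal to noise from triplicate slides.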 As to conditions: higher = more signal.
In assay [5] the target is Neurogenic locus notch homolog protein 2 (Homo sapiens) (UniProt Q04721). Description: small molecules binding Notch2 protein – biochemical, small-molecule microarray, 635 nm fluorescence, stem cell growth factors, primary screen (AID 1073). As to conditions: higher = more signal.
Assay [6] has as its target Pro-neuregulin-1, membrane-bound isoform (Homo sapiens) (UniProt Q02297). Put plainly: small molecules binding neuregulin-1 protein – biochemical, small-molecule microarray, fluorescence 635/667, psychiatric disease protein project, primary screen (AID 1075).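 Note: score combines 667 nm spot fluorescence with signal to noise.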 As to conditions: NRG1 binding, 635 nm fluorescence, higher = more signal.
In assay [7] the test system is Neuregulin-1 EGF-like domain. Description: small molecules binding NRG1 EGF domain – biochemical, small-molecule microarray, 635 nm fluorescence, primary screen (AID 1081).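 Note: binding of the protein to compounds printed on small-molecule microarray slides.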 The note with it: higher = more signal.
Assay [8] can be described thus: FRG1 expression reporter modulators in myotubes – cell-based, C2C12 myotubes, firefly/Renilla luciferase, luminescence, FRG1 inhibition for FSHD, primary screen (AID 1084). The note with it: FRG1 promoter luciferase, higher = more signal, called active from +8 up or from −8 down.
The nature of assay [9]: small molecules captured by biotinylated probe aFST – biochemical, small-molecule microarray, fluorescence 635/667, stem cell growth factor project, primary screen (AID 1086).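 Note: score merges 667 nm fluorescence with signal-to-noise of each printed compound spot.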 As to conditions: higher = more signal.
A short description of assay [10]: binders of probe aHhip on microarray, primary screen, stem cell growth factor project, biochemical, small-molecule microarray, fluorescence 635/667 (AID 1087).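 Note: score merges spot fluorescence at 667nm with spot signal to noise ratio.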 The note with it: higher = more signal.
Assay [11] deals with PRMT1 (protein arginine N-methyltransferase 1). Put plainly: small molecules binding arginine methyltransferase PRMT1 – biochemical, small-molecule microarray, 635 nm fluorescence, primary screen (AID 1088).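 Note: binding of Prmt1 protein to compounds spotted on small-molecule microarray slides.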 The note with it: higher = more signal.
Assay [12] is described as follows: growth effects on S. cerevisiae YJM789 – YJM789 clinical isolate, OD600, 24 h, basal, primary screen (AID 1089).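 Note: growth of clinical yeast isolate S. cerevisiae YJM 789 seeded 1000 cells per well; test concentration not given here.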 As to conditions: higher = more signal, called active from +8 up or from −8 down.
A short description of assay [13]: S. pombe growth modifiers, basal conditions – strain 972, OD600, 24 h, no modulator, primary screen (AID 1090).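 Note: basal condition with compound alone and no growth modifier present; test concentration not given here.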 As to conditions: S. pombe 972 growth, higher = more signal, called active from +8 up or from −8 down.
The nature of assay [14]: budding yeast growth modifiers under rapamycin – strain BY4716, OD600, 96 h, primary screen (AID 1091). Note: test concentration not given here. The note with it: S. cerevisiae BY4716 + rapamycin, higher = more signal, called active from +8 up or from −8 down.
Assay [15] addresses Torsin-1A-interacting protein 2 (Homo sapiens) (UniProt Q8NFQ8). Put plainly: small molecules binding lysate-expressed LULL1 – cell lysate, human LULL1 lysate, 635/667 nm fluorescence, primary screen (AID 1092).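 Note: probe is lysate of COS7 cells overexpressing human LULL1; score merges per-feature 667 nm fluorescence with signal-to-noise.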 The note with it: small-molecule microarray, hLULL1 lysate binding, 635 nm fluorescence; higher = more signal.
Assay [16] can be described thus: optical density change of DRC41 E. coli – strain DRC41, OD650, 24 h, E. coli filamentation project, primary screen (AID 1093).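 Note: MC1000 strain lacking acrAB efflux and sulA so SOS filamentation is blocked; test concentration not given here.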 The note with it: E. coli DRC41 growth, higher = more signal, called active from +8 up or from −8 down.
The nature of assay [17]: probe aLefty2 binding to arrayed compounds – biochemical, biotinylated probe, 635/667 nm fluorescence, primary screen (AID 1094).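 Note: score merges spot fluorescence near 667 nm with spot signal-to-noise ratio.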 As to conditions: small-molecule microarray, higher = more signal.
The test system of assay [18] is Noggin (protein binding on small-molecule microarray). Put plainly: small molecules binding Noggin protein – biochemical, 635/667 nm fluorescence, primary screen (AID 1095).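 Note: score merges 667 nm feature fluorescence with signal to noise over triplicate slides.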 The note with it: 635 nm fluorescence, higher = more signal.
Assay [19] addresses Neurogenic locus notch homolog protein 3 (Homo sapiens) (UniProt Q9UM47). Put plainly: small molecules binding NOTCH3 protein – biochemical, 635/667 nm fluorescence, primary screen (AID 1096). The note with it: small-molecule microarray, 635 nm fluorescence, higher = more signal.
A short description of assay [20]: probe aEGFR binding to arrayed compounds – biochemical, biotinylated probe, 635/667 nm fluorescence, primary screen (AID 1097).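 Note: probe is a biotinylated anti-EGFR antibody binding compounds printed on slides; score combines fluorescence near 667 nm and signal to noise of each spot.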 The note with it: small-molecule microarray, higher = more signal.

Sequence of Neurogenic locus notch homolog protein 2 (Homo sapiens) (Q04721 whole entry, looked up, canonical isoform): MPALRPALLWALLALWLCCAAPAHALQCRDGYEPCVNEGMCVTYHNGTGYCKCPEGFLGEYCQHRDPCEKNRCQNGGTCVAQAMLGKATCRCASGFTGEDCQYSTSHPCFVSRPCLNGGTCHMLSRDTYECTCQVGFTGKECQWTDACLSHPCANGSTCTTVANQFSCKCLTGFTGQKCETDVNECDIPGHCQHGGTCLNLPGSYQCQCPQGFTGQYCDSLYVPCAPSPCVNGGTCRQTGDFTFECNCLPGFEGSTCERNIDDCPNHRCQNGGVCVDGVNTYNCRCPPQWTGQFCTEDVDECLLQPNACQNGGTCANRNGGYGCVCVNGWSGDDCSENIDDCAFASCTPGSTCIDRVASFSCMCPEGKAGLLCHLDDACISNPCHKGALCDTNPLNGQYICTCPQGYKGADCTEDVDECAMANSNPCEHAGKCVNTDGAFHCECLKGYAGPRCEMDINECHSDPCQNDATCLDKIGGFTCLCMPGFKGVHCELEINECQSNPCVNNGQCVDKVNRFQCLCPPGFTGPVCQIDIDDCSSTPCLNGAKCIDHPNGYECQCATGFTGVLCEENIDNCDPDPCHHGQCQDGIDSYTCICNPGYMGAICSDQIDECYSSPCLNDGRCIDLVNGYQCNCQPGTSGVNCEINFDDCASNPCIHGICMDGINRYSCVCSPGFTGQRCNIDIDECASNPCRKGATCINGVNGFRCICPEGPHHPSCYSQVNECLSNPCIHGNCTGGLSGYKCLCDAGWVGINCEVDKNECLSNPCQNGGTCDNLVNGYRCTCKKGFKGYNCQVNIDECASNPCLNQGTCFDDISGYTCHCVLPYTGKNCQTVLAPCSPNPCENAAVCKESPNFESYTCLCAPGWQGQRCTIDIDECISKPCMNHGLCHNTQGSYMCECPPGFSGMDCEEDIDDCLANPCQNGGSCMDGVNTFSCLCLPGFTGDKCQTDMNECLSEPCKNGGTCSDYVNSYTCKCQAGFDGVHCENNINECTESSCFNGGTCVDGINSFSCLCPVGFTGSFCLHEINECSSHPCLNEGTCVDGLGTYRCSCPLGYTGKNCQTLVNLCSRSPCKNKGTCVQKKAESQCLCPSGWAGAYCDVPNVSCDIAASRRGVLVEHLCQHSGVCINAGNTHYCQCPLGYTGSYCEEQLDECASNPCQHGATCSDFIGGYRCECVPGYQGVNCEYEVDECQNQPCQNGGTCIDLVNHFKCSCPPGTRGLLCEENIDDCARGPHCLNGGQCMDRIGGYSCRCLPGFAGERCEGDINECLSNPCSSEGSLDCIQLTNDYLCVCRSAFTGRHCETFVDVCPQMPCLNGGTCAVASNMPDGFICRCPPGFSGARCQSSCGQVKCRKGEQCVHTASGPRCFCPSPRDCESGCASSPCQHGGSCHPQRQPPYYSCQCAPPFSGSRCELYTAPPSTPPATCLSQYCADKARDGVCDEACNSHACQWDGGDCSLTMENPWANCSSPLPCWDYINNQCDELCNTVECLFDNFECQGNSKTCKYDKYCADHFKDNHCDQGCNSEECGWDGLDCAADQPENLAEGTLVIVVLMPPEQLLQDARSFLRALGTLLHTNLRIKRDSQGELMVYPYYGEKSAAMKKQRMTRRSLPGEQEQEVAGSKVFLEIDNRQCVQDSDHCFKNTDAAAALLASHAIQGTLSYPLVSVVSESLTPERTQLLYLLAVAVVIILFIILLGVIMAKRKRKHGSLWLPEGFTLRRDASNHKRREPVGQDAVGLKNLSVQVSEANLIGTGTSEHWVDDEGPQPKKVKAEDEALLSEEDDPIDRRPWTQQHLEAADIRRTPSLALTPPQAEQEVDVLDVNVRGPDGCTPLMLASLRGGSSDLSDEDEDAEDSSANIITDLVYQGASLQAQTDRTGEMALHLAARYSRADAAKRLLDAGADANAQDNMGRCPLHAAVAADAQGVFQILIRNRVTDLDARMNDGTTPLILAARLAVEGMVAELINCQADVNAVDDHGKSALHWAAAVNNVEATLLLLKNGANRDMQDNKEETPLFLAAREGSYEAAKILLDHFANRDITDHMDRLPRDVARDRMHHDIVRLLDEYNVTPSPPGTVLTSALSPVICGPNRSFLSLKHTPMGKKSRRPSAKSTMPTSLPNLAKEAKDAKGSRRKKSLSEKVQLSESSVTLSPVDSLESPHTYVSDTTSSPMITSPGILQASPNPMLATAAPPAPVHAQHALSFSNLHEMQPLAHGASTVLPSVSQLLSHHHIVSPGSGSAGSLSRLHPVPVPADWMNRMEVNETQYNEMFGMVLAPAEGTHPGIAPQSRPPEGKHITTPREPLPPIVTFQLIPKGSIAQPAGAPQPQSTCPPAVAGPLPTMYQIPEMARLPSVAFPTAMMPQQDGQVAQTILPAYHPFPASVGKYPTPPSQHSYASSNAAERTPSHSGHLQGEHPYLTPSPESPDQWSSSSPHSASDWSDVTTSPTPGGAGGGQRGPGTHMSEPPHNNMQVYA
Sequence of Torsin-1A-interacting protein 2 (Homo sapiens) (Q8NFQ8 whole entry, looked up): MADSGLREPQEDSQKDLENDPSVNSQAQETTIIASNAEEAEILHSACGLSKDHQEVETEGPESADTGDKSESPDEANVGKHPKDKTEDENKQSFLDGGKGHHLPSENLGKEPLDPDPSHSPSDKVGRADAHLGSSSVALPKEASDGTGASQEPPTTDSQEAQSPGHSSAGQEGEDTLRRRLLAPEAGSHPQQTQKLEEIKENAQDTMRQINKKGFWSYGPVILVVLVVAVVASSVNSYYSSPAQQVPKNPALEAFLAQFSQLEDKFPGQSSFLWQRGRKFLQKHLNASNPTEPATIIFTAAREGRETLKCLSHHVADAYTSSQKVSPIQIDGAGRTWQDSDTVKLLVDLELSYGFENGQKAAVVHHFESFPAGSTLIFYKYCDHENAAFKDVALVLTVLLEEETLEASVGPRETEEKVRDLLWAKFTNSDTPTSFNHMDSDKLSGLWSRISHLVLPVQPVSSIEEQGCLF
Sequence of Pro-neuregulin-1, membrane-bound isoform (Homo sapiens) (Q02297 whole entry, looked up, the tested form may be a part, canonical isoform): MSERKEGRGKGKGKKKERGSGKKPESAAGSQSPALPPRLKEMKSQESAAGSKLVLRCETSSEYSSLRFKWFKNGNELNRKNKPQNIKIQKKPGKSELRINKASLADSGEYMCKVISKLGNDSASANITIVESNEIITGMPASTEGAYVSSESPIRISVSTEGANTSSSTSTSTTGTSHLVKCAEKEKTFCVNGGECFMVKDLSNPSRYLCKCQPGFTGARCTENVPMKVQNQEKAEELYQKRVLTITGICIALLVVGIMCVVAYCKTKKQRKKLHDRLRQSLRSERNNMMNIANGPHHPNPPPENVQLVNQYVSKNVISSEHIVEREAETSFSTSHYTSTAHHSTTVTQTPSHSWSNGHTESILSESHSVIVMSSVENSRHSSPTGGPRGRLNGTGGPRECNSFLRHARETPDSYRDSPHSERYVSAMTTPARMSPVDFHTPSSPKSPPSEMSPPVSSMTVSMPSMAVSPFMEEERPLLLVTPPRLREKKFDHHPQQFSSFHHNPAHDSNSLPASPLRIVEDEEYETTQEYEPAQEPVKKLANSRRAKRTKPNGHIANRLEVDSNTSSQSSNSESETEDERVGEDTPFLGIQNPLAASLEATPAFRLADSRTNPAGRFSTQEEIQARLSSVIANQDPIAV

`CCCC[C@H]1OB(O)C[C@H]2C1=C(C)C[C@H]1C(=O)N(Cc3ccccc3)C(=O)[C@H]12`: the composite z-score in assay [1] is -0.573; in assay [2], 0.383; in [3], 0.0171; in assay [4] it was 0.951; in assay [5], 0.316; in [6], 0.421. The composite z-score was 0.795 in assay [7]; 0.267 in [9]; 0.312 in assay [10]; 0.705 in assay [11]; 0.342 in assay [15]; -0.102 in assay [17]. Besides, the composite z-score in assay [18] turned out to be 0.919; in [19], 0.666; in [20], 0.0215. Also, the z-score in assay [8] is 0.758 (inactive); in assay [12], -0.482 (inactive); in assay [13], -1.33 (inactive); in [14], -1.04 (inactive); in [16], 1.75 (inactive).

Regarding `[N-]=[N+]=Nc1ccccc1[C@@H]1OC(c2ccc(OCCCO)cc2)=N[C@]1(CCS(=O)(=O)c1ccccc1)C(=O)N1CCOCC1`, the composite z-score in assay [1] amounted to 0.712; in [2] it was 0.274; in assay [3], 0.269; in [4] it was 1.09; in [5], 1.62; in assay [6] it was 1.95. In addition, the composite z-score in assay [7] is 1.24; in assay [9], 1.89; in assay [10] it was -0.123; in [11], 1.55; in [15], 3.59; in assay [17] it was 0.515. In addition, the composite z-score in [18] amounted to 0.417; in assay [19], 1.06; in assay [20], 0.65. The z-score in assay [8] is -0.246 (inactive); in [12] it was 1.32 (inactive); in [13], 1.91 (inactive); in [14], 1.72 (inactive); in assay [16] it was 0.376 (inactive).

Regarding `C=CCNC(=O)[C@@H]1[C@H]2C(=O)O[C@H](c3ccccc3)[C@H](c3ccccc3)N2[C@H](c2ccc(O)cc2)[C@@]12C(=O)N(C(=O)OCCOC)c1ccccc12`, the composite z-score is -0.0042 in assay [1]; 1.11 in assay [2]; -0.0434 in assay [3]; 0.558 in assay [4]; 0.369 in assay [5]; 1.51 in [6]. Also, the composite z-score is 1.23 in assay [7]; 0.376 in assay [9]; -0.0994 in assay [10]; 1.53 in assay [11]; 3.25 in [15]; -0.0458 in [17]. The composite z-score in [18] was 0.559; in assay [19], 0.509; in assay [20], -0.14. Moreover, the z-score is 0.993 (inactive) in assay [8]; 0.655 (inactive) in assay [12]; 0.625 (inactive) in [13]; 2.8 (inactive) in assay [14]; 1.11 (inactive) in assay [16].

On to `COC(=O)c1c(CC[C@@H](CO)NC(=O)N[C@@H](Cc2ccccc2)Cn2cc(C3(O)CCCCC3)nn2)oc(C(C)=O)c1C(=O)OC`, for which the composite z-score in assay [1] is -0.352; in [2] it was 1.02; in assay [3], -0.0478; in [4], 0.337; in assay [5], 0.617; in assay [6], 0.824. Further, the composite z-score is 0.862 in assay [7]; 0.439 in assay [9]; -0.0994 in [10]; 1.55 in assay [11]; 1.38 in [15]; -0.0441 in assay [17]. Further, the composite z-score in [18] was determined as 1.09; in assay [19], 1.12; in assay [20], 0.0117. Besides, the z-score in [8] is 1.14 (inactive); in assay [12], -2.65 (inactive); in [13], -1.81 (inactive); in [14], -0.415 (inactive); in [16] it was 1.31 (inactive).

For the compound `[N-]=[N+]=Nc1ccccc1C[C@]1(C(=O)NCCN2CCOCC2)N=C(c2ccc(OCCCO)cc2)O[C@H]1c1ccccc1`, the composite z-score was -0.283 in assay [1]; 0.309 in assay [2]; -0.085 in assay [3]; 0.271 in [4]; 1.05 in [5]; 1.07 in assay [6]. For the same compound, the composite z-score is 1.25 in assay [7]; 0.892 in [9]; 0.0373 in assay [10]; 1.31 in [11]; 3.24 in assay [15]; 0.0029 in assay [17]. Also, the composite z-score in [18] came to 0.599; in assay [19] it was 0.482; in [20] it was 0.0756. Further, the z-score in [8] was -0.897 (inactive); in assay [12] it was 3.66 (inactive); in [13], -1.17 (inactive); in [14], -1.78 (inactive); in [16] it was 0.681 (inactive).
